Records with an inconclusive call do not appear. A structure can be active in one record and inactive in another. Active and inactive are the calls of the source. Unless noted, calls come from the whole dose curve; as a rule, active = well fitted curve in the direction sought with a large enough effect in the repeat runs; inconclusive = weak or mixed curves; inactive = no such curve, though single readings can be large; an effect the other way counts as inactive or inconclusive.
Key:
[1] = target: Aromatase (Homo sapiens) (UniProt P11511); assay: qHTS assay to identify aromatase inhibitors (AID 743083); note: nearly all actives have a fitted effect of over 55% in size; note: potency is the fitted concentration of half-maximal effect
[2] = target: Aryl hydrocarbon receptor (Homo sapiens) (UniProt P35869); assay: qHTS assay to identify small molecule that activate the aryl hydrocarbon receptor (AhR) signaling pathway (AID 743085);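 note: HG2L7.5c1 human HepG2 liver cells with stably integrated DRE-driven firefly reporter; series mostly up to about 70 µM; nearly all actives have a fitted effect of over 15% in size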
How it was run: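 Luminescence (ONE-Glo) from a dioxin-responsive-element luciferase reporter in HG2L7.5c1 HepG2 cells after 24 hr compound exposure at 37C; viability measured by CellTiter-Fluor fluorescence beforehand.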

[3] = qHTS assay to identify small molecule antagonists of the retinoic acid receptor (RAR) signaling pathway (AID 1159552; note: nearly all actives have a fitted effect of over 50% in size; note: potency is the fitted concentration of half-maximal effect)
How it was run: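 Luminescent RARE reporter read-out in C3RL4 cells: 6 hr co-treatment at 37 C of test compounds with retinol at 1 uM final. Cells plated overnight beforehand; luciferase reagent incubated 30 min at room temperature before reading.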

[4] = target: Acetylcholinesterase (Homo sapiens) (UniProt P22303); assay: Acetylcholinesterase (AChE) small molecule antagonists: colormetric cell-based qHTS assay (AID 1347395; calls by dose curve; note: nearly all actives have a fitted effect of over 30% in size)
How it was run: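 Colorimetric readout: DTNB quantifies thiocholine from acetylthiocholine hydrolysed by endogenous AChE of SH-SY5Y cells (2,000/well, plated overnight). Compound pretreatment 30 min, substrate incubation 90 min, both 37 C.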

[5] = target: Acetylcholinesterase (Homo sapiens) (UniProt P22303); assay: Acetylcholinesterase (AChE) small molecule antagonists: enzyme-based qHTS assay (AID 1347397; calls by dose curve; note: nearly all actives have a fitted effect of over 55% in size); settings: Potency: AChE enzyme activity inhibition; outcome: AChE enzyme activity inhibition
How it was run: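 rhAChE 50 mU/mL (dispensed) + cpd or DMSO, 30 min RT; add DTNB/acetylthiocholine cocktail, 10 min RT; colorimetric thiocholine readout. qHTS, 1536-well format.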

[6] = target: Acetylcholinesterase (Homo sapiens) (UniProt P22303); assay: Acetylcholinesterase (AChE) small molecule antagonists: fluorescence cell-based qHTS assay (AID 1347398; calls by dose curve; note: nearly all actives have a fitted effect of over 50% in size; note: potency is the fitted concentration of half-maximal effect); settings: Potency: AChE activity; outcome: AChE activity
How it was run: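 Read-out is Thiolite Green fluorescence at Ex/Em = 490/520 nm, formed by reaction with thiocholine released when cellular AChE in SH-SY5Y cells hydrolyzes acetylthiocholine. Compounds were preincubated 30 min at 37 C before substrate.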

[7] = target: Acetylcholinesterase (Homo sapiens) (UniProt P22303); assay: Acetylcholinesterase (AChE) small molecule antagonists: enzyme-based qHTS assay with human liver microsomes (AID 1347399; calls by dose curve; note: nearly all actives have a fitted effect of over 60% in size); settings: Potency: qHTS inhibition; outcome: qHTS inhibition
How it was run: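 Recombinant human AChE (50 mU/mL in the enzyme mix) and human liver microsomes (0.25 mg/mL final) were preincubated with compound and NADPH (0.25 mg/mL final) for 30 min at 37 C. Acetylthiocholine/DTNB was then added; thiocholine was read colorimetrically after 10 min at room temperature.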

[8] = qHTS assay to identify small molecule agonists of the estrogen related receptor signaling pathway with the pleiotropic PPARgamma coactivator (PGC) from Tox21 10K library (AID 1224842); note: nearly all actives have a fitted effect of over 15% in size
How it was run: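 Luminescence from One-Glo (30 min, room temperature) measured after PGC/ERR cells had 18 h at 37 C with pinned compound (23 nL in DMSO). Cells had been seeded at 2,000 per well and pre-incubated 6 h.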

[9] = qHTS assay to identify small molecule agonists of H2AX (AID 1224845; active = well fitted activation curve with a large enough effect in the signal ratio in the repeat runs, not every such curve was filed as active; the % refers to the signal ratio; note: potency is the fitted concentration of half-maximal effect)
How it was run: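 Phospho-H2AX Ser139 measured by HTRF (ex 320 nm; em 665 and 620 nm) after 24 hr antibody incubation. Compounds, 15 concentrations, 0.76% DMSO, were applied to CHO-K1 cells for 3hr at 37C before lysis.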

[10] = Caspase-3/7 induction in HepG2 cells by small molecules, qHTS assay (AID 1346978); note: nearly all actives have a fitted effect of over 15% in size; note: potency is the fitted concentration of half-maximal effect
How it was run: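 Caspase-3/7 induction was measured by Caspase-Glo 3/7 luminescence (30 min, room temperature) after a 17 hr compound exposure of wild-type HepG2 cells seeded at 2,000 per well and pre-incubated 5 hr.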

[11] = qHTS assay to identify small molecule antagonists of the estrogen related receptor (ERR) signaling pathway - cell viability counter screen (AID 1224818); note: potency is the fitted concentration of half-maximal effect;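 note: viability measured after 17.5 h of compound exposure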
How it was run: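 After a 6 h pre-incubation, ERR cells were dosed by pin tool with compounds, positive/negative controls or DMSO alone. Following 17.5 h at 37 C and 30 min with CellTiter-Fluor, fluorescence was recorded.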

[12] = qHTS assay to identify small molecule antagonists of the estrogen related receptor (ERR) signaling pathway (AID 1224819; note: nearly all actives have a fitted effect of over 50% in size; note: potency is the fitted concentration of half-maximal effect)
How it was run: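 Luminescence readout (One-Glo, 30 min, RT) of ERR cell line after 18 h compound exposure at 37 C; cells seeded 2,000/well, pre-incubated 6 h, compounds pinned from DMSO stocks.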

[13] = qHTS assay to identify small molecule agonists of the estrogen related receptor (ERR) signaling pathway (AID 1224820); note: potency is the fitted concentration of half-maximal effect
How it was run: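 ERR reporter cell line (from NTP), 2,000 cells/well, incubated 6 h before compound addition, then 18 h at 37 C. Luminescence measured 30 min after One-Glo reagent at room temperature.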

[14] = system: estrogen-related receptor alpha (ERRalpha) with PGC-1alpha coactivator, human; assay: qHTS assay to identify small molecule antagonists of the estrogen related receptor signaling pathway with the pleiotropic PPARgamma coactivator (PGC) (AID 1224821; calls by dose curve; note: nearly all actives have a fitted effect of over 50% in size; note: potency is the fitted concentration of half-maximal effect)
How it was run: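 PGC/ERR reporter cell line, plated 6 h before compound addition, then exposed 18 h at 37 °C. Luciferase activity read by luminescence 30 min after One-Glo addition; decrease indicates antagonism.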

[15] = qHTS assay to identify small molecule antagonists of the estrogen related receptor signaling pathway with the pleiotropic PPARgamma coactivator (PGC) cell viability counter screen (AID 1224822; note: potency is the fitted concentration of half-maximal effect;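 note: viability read after 17.5 h compound exposure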)
How it was run: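 PGC/ERR cells were plated at 2,000 per well and allowed 6 h to settle before compound addition. Following 17.5 h at 37 C, CellTiter-Fluor reagent was added and fluorescence was read 30 min later.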

[16] = qHTS assay to identify small molecule agonists of the estrogen related receptor signaling pathway with the pleiotropic PPARgamma coactivator (PGC) (AID 1224823)
How it was run: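 PGC/ERR reporter cells seeded 6 h, then exposed to compounds (23 nL in DMSO) for 18 h at 37 C. One-Glo luciferase luminescence read after 30 min at room temperature.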

Measured: Potency

Aromatase (Homo sapiens), sequence (P11511 whole entry, looked up): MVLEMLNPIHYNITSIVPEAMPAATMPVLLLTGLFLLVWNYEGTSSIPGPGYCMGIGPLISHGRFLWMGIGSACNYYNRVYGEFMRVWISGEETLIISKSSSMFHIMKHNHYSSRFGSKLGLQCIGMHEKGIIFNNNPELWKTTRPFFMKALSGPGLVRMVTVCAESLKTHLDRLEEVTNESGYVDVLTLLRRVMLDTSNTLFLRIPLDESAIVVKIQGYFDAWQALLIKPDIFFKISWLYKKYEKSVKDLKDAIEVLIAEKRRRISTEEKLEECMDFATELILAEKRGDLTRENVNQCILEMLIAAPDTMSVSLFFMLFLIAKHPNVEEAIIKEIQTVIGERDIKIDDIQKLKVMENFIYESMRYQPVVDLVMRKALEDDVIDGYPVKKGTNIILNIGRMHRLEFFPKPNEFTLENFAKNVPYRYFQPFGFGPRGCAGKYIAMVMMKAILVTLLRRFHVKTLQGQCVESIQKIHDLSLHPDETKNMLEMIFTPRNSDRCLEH
Acetylcholinesterase (Homo sapiens), sequence (P22303 whole entry, looked up): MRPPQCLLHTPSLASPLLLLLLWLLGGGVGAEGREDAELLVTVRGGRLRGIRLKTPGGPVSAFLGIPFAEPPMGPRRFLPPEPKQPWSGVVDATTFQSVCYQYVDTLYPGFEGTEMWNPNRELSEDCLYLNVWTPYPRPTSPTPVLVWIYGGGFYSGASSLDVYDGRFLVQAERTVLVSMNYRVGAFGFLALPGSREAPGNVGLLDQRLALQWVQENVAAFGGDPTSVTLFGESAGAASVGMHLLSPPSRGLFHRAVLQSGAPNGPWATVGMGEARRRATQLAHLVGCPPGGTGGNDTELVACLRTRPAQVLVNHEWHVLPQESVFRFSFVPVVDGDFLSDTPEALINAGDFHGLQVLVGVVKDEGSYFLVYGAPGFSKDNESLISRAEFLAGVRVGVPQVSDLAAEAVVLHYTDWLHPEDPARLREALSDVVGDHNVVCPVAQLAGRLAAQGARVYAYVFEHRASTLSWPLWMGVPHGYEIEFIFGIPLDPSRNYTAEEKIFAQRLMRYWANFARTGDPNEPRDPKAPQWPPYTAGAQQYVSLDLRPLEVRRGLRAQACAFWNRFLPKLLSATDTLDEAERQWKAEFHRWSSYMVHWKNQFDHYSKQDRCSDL
Aryl hydrocarbon receptor (Homo sapiens), sequence (P35869 whole entry, looked up): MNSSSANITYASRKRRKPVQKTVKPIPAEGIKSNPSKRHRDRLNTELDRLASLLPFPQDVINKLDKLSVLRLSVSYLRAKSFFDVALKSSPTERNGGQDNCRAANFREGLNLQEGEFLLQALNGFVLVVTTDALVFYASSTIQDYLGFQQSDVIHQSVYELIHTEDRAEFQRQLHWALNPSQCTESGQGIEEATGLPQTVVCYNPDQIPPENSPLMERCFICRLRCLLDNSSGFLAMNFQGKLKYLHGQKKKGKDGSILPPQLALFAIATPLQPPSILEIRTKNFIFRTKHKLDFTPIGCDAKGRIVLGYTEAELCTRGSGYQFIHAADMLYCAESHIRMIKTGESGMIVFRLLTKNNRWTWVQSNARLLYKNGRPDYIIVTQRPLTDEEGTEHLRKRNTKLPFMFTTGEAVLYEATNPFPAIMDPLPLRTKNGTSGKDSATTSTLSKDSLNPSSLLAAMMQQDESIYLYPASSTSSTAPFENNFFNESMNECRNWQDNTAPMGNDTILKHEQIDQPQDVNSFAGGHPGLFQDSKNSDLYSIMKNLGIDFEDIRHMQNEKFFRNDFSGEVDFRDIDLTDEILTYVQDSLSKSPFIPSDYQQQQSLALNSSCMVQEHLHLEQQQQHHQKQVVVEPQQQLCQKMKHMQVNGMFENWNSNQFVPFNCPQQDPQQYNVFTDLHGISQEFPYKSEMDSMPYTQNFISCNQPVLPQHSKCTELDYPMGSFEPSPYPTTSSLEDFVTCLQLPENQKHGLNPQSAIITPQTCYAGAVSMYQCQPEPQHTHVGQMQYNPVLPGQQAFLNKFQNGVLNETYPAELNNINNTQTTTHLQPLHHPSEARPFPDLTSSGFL

c1cc(OCC2CO2)cc(OCC2CO2)c1 (centres undefined)
active: [1] 38.3 µM
inactive: [2] | [3] | [4] | [5] | [6] | [7]

CCc1cccc(C)c1N
inactive: [1] | [2] | [3] | [8] | [9] | [4] | [7]
34.5 µM (active) and inactive: [6]

Cc1cccc([N+](=O)[O-])c1C
inactive: [1] | [2] | [3] | [9] | [10] | [4] | [5] | [6] | [7]

C[C@@]12C(=O)OC(=O)[C@]1(C)C1CCC2O1
inactive: [2] | [4] | [5] | [6] | [7]
active: [1] 3.59 µM | [3] 5.31 µM | [9] 22 µM | [10] 0.376 µM

Nc1cccc([N+](=O)[O-])c1
inactive: [1] | [3] | [4] | [5] | [6] | [7]

Oc1ccc(Cl)cc1Cc1cc(Cl)ccc1O
inactive: [2] | [4] | [5] | [6] | [7]
active: [1] 31.2 µM | [3] 26.6 µM

COc1ccc(CNC(=O)/C=C/c2ccc3[nH]cc(CCN(C)C)c3c2)cc1
inactive: [11] | [12] | [13] | [14] | [15] | [16]

C#CCOC(=O)C1=CCCN(C)C1
active: [13] 22 µM
inactive: [11] | [12] | [14] | [15]

COc1ccc2[nH]c3c(c2c1)CCNC3
inactive: [11] | [12] | [13] | [14] | [15] | [16]

C[C@H](Cc1ccc2c(c1)OC(C(=O)O)(C(=O)O)O2)NC[C@H](O)c1cccc(Cl)c1
inactive: [11] | [12] | [13] | [14] | [15] | [16]

C[C@@H](N)Cc1cnc[nH]1
inactive: [11] | [12] | [13] | [14] | [15] | [16]

CS(=N)(=O)CC[C@H](N)C(=O)O (some centres undefined)
inactive: [11] | [12] | [13] | [14] | [15] | [16]

C#CCN[C@H](C)Cc1ccccc1
inactive: [11] | [12] | [13] | [14] | [15] | [16]

NCCc1c[nH]c2ccccc12
inactive: [11] | [12] | [13] | [14] | [15] | [16]

CCCN(CCC)[C@H]1CCc2c(F)ccc(O)c2C1
inactive: [11] | [12] | [13] | [14] | [15] | [16]

C[N+](C)(C)CC#CCN1CCCC1=O
inactive: [11] | [12] | [13] | [14] | [15] | [16]

CC(N)c1cccc(Cl)c1Cl (centres undefined)
inactive: [11] | [12] | [13] | [14] | [15] | [16]

CCCN(CCC)[C@@H]1CCc2cccc(O)c2C1
inactive: [11] | [12] | [13] | [14] | [15] | [16]

CC(Cc1ccc(OCC(=O)O)cc1)NCC(O)c1cccc(Cl)c1 (centres undefined)
inactive: [11] | [12] | [13] | [14] | [15] | [16]

OCc1cnc[nH]1
inactive: [11] | [12] | [13] | [14] | [15] | [16]

Cc1sc2ccccc2c1CC1=NCCN1
inactive: [11] | [12] | [13] | [14] | [15] | [16]

CC12NC(Cc3ccccc31)c1ccccc12 (centres undefined)
inactive: [11] | [12] | [13] | [14] | [15] | [16]

NC(CCCCCP(=O)(O)O)C(=O)O (centres undefined)
inactive: [11] | [12] | [13] | [14] | [15] | [16]

NCc1cc(=O)[nH]o1
inactive: [11] | [12] | [13] | [14] | [15] | [16]

CCCN(CCC)CCc1ccc(O)c(O)c1
inactive: [11] | [12] | [13] | [14] | [15] | [16]

CCCN(CCC)C1CCc2cccc(O)c2C1 (centres undefined)
inactive: [11] | [12] | [13] | [14] | [15] | [16]

CC(N)[C@H](O)c1ccc(O)c(O)c1 (some centres undefined)
inactive: [11] | [12] | [13] | [14] | [15] | [16]

NC(N)=NOCCC(N)C(=O)O (centres undefined)
inactive: [11] | [12] | [13] | [14] | [15] | [16]

Clc1ccc(N2CC3CCC(C2)N3)nn1
inactive: [11] | [12] | [13] | [14] | [15] | [16]

N[C@@]1(C(=O)O)CC[C@@H](C(=O)O)C1
inactive: [11] | [12] | [13] | [14] | [15] | [16]

COc1ccc2c(c[n+](C)c3c4cc5c(cc4ccc23)OCO5)c1OC
inactive: [13] | [16]
active: [11] 18.1 µM | [12] 9.08 µM | [14] 10.6 µM | [15] 5.11 µM

N=C(N)c1ccc(CS(=O)(=O)F)cc1
inactive: [11] | [12] | [13] | [14] | [15] | [16]

CCN1C[C@@]2(COC)C3[C@@H](OC)C4[C@H]1C3([C@@H]1C[C@@]3(O)[C@H](OC(=O)c5ccccc5)[C@@H]1[C@]4(OC(C)=O)[C@@H](O)[C@@H]3OC)[C@H](OC)C[C@H]2O
inactive: [11] | [12] | [13] | [14] | [15] | [16]

CC(C)(C)OC(=O)NC1[C@H]2CNC[C@@H]12 (some centres undefined)
inactive: [11] | [12] | [13] | [16]
active: [14] 15.5 µM | [15] 20.3 µM

CP(=O)(O)C1=CCNCC1
inactive: [11] | [12] | [13] | [14] | [15] | [16]

Source: PubChem BioAssay (Tox21)
